Our source for the Potency and activation values is PubChem BioAssay (Tox21).

Molecules are shown by their SMILES. Records with an inconclusive call do not appear. A call without a number means that no potency is given here. Unmarked numbers belong to inactive results. Active and inactive are the calls of the source. The call rests on the fitted dose curve.
Potency means the concentration at half of the fitted maximal effect.

Chain of Retinoic acid receptor RXR-alpha (Homo sapiens) (P19793 whole entry, looked up): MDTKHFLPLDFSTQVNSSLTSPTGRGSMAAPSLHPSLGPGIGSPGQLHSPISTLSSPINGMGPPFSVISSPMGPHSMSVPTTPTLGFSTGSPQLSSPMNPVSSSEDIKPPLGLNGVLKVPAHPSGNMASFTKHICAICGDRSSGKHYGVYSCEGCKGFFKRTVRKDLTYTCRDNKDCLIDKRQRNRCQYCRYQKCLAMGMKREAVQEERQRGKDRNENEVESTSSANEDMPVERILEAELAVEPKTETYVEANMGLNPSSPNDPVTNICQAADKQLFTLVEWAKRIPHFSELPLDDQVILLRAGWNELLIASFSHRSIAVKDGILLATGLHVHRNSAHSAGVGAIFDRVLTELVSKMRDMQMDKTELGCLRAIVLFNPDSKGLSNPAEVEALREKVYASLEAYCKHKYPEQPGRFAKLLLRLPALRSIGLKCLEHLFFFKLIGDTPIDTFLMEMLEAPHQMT

The test concerns the target Retinoic acid receptor RXR-alpha (Homo sapiens) (UniProt P19793). Kind of test: qHTS assay to identify small molecule agonists of the RXR signaling pathway (AID 1159527). Further: nearly all actives have a fitted effect of over 35% in size. The note with it: HEK293T RXRa-UAS-bla, beta-lactamase ratio, 16 h; series mostly up to 76.8 µM. An excerpt: U.S. Tox21 Program National Center for Advancing Translational Sciences [NCATS] NIH Chemical Genomics Center [NCGC] U.S. Environmental Protection Agency [EPA] National Institutes of Environmental Health Sciences [NIEHS] National Toxicology Program [NTP] U.S. Food and Drug Administration [FDA] Tox21 Assay Overview: The Retinoid X receptor (RXR), a nuclear hormone receptor expressed in liver, spleen, placenta, epidermis, central nervous system. These receptors are able to form homo and heterodimers with other nuclear receptors and due to this heterodimerizing ability, RXR functions as master regulators producing diverse physiological effects. Three subtypes of RXR exist; alpha, beta and gamma. Retinoid X receptor alpha (RXR-alpha) has potential roles in metabolic signaling pathways, skin alopecia, dermal cysts, cardiac development, insulin sensitization etc. Therefore screening environmental chemicals on RXR-alpha signaling can be used for the studies focused on such therapeutic applications. For quantification of RXR-alpha ligands signaling, GeneBLAzer RXR alpha-UAS-bla HEK 293T (Life Technologies, Carlsbad, CA) cells containing a beta-lactamase reporter-gene under control of Retinoid X receptor-alpha response element were used to screen Tox21 10K library.
Tox21 Assay Protocol Summary: RXR-alpha HEK 293T cells were dispensed at 2,000 cells/6 uL of assay medium containing 2% charcoal-stripped FBS using a Multidrop Combi (ThermoFisher Scientific, Waltham, MA) dispenser. The assay was performed in black wall/clear-bottom 1536-well plates (Greiner Bio-One North America Inc. Monroe, NC). 9-cis retinoic acid was used as a positive control in the agonist mode screen. After the assay plates were incubated at 37 C and 5% CO2 for 5 hr, 23 nL of compounds dissolved in DMSO, positive controls or DMSO only were transferred to the assay plate by a Pintool station (Kalypsys, San Diego, CA). The assay plates were incubated at 37 C and 5% CO2 for 16 hr. One uL of LiveBLAzer B/G FRET substrate (Life Technologies) was added using a Flying Reagent Dispenser (Aurora Discovery, San Diego, CA) and the plates were incubated at room temperature for 2 hr. Fluorescence intensity (405 nm excitation, 460/530 nm emission) was measured using an Envision plate reader (PerkinElmer, Shelton, CT).
For `N=C(N)[Se]`, the Potency result was “inactive”.

As for `CC#Cc1cc(C)nc(Nc2ccccc2)n1`, the Potency result is “inactive”.

On to `ClCOCCl`, for which the Potency entry is “inactive”.

`CCCOC(=O)Cc1ccc(OCC(=O)N(CC)CC)c(OC)c1`: the Potency entry was “inactive”.

For `Clc1ccc(C(Cl)(Cl)Cl)cn1`, the Potency entry is “inactive”.

`C(COCC1CO1)OCC1CO1` (stereo not given): the Potency result was “inactive”.

For `CCC(=O)c1ccc(Cl)cc1`, the Potency result is “inactive”.

With `Cc1cc(OC(=O)N(C)C)nn1C(=O)N(C)C`, the Potency result was “inactive”.

On to `C/C=C/CC#N`, for which the Potency result was “inactive”.

For `CON(C)C(=O)Nc1ccc(Br)cc1`, the Potency entry was “inactive”.

Turning to `CNC(=O)NC(O)C(Cl)(Cl)Cl` (stereo not given), the Potency entry is “inactive”.

Regarding `O=C1CCCCC1Cl` (stereo not given), the Potency entry is “inactive”.

As for `OP(O)c1ccccc1`, the Potency result is “inactive”.

As to `COC(=O)c1ccccc1CS(=O)(=O)NC(=O)Nc1nc(OC)cc(OC)n1`, the Potency result was “inactive”.

`CCCCCCCCSC(=O)Oc1cc(Cl)nnc1-c1ccccc1`: the Potency entry was “inactive”.

For `Brc1c(Br)c(Br)c(Br)c(Br)c1Br`, the activation was 13.1% [at 6.98 µM].

For `ClCCCCl`, the Potency result is “inactive”.

As for `O=C(O)CBr`, the Potency result was “inactive”.

As for `O=C(O)C(Br)(Br)Br`, the Potency entry was “inactive”.

As for `O=C(NC(O)C(Cl)(Cl)Cl)NC(O)C(Cl)(Cl)Cl` (stereo not given), the Potency result was “inactive”.

For `C=C(Cl)CSC(=S)N(CC)CC`, the Potency result was “inactive”.

For the molecule `CCCCCCCCBr`, the Potency result was “inactive”.

On to `CCN(CCO)CCO`, for which the Potency result is “inactive”.

On to `CCC(C(N)=O)N1CCCC1=O` (stereo not given), for which the Potency entry was “inactive”.

For the molecule `C=CC(=O)OCCN(C)C`, the Potency result was “inactive”.

For `CCCN1CCC[C@@H]2Cc3nc(N)ncc3C[C@H]21`, the Potency result is “inactive”.

In the case of `CCCOc1nn(C(=O)NS(=O)(=O)c2ccccc2C(=O)OC)c(=O)n1C`, the Potency result was “inactive”.

For `COc1ccccc1OC`, the Potency entry was “inactive”.

For `C1CN2CCC1CC2`, the Potency result is “inactive”.

For the molecule `CC(C)C(C)(N)C#N` (stereo not given), the Potency result was “inactive”.

Consider `CC(=O)CN(CC(C)=O)N=O`, for which the Potency entry is “inactive”.

As to `C=C(C)[C@H]1CN[C@H](C(=O)O)[C@H]1CC(=O)O`, the Potency entry is “inactive”.

As to `CNC(=O)Oc1ccccc1C(C)C`, the Potency is 49 µM (active).

Consider `CC1N=C(N)OC1c1ccccc1` (stereo not given), for which the Potency result was “inactive”.

Consider `O=CCCl`, for which the Potency result was “inactive”.

On to `CNC(=O)O/N=C(/CSC)C(C)(C)C`, for which the Potency result was “inactive”.

For `COP(=O)(OC)O/C(C)=C/C(=O)N(C)C`, the Potency entry was “inactive”.

Turning to `C[C@H](N)C(=O)c1ccccc1`, the Potency entry was “inactive”.

As for `CCN[C@H](C)Cc1cccc(C(F)(F)F)c1`, the Potency entry was “inactive”.

Take `CN(C)C(=O)Oc1cc(OC(=O)N(C)C)cc(C(O)CNC(C)(C)C)c1` (stereo not given): the Potency result was “inactive”.
